Measured values as given in ChEMBL document CHEMBL2218924, “A broad activity screen in support of a chemogenomic map for kinase signalling research and drug discovery” (Biochem J, 2013).

Tests used:
[1] = target: Focal adhesion kinase 1 (Homo sapiens) (UniProt Q05397); conditions: at 10 µM
[2] = target: Fibroblast growth factor receptor 1 (Homo sapiens) (UniProt P11362); conditions: at 1 µM
[3] = target: Fibroblast growth factor receptor 1 (Homo sapiens) (UniProt P11362); conditions: at 10 µM
[4] = target: Fibroblast growth factor receptor 2 (Homo sapiens) (UniProt P21802); conditions: at 1 µM
[5] = target: Fibroblast growth factor receptor 3 (Homo sapiens) (UniProt P22607); conditions: at 10 µM
[6] = target: Fibroblast growth factor receptor 4 (Homo sapiens) (UniProt P22455); conditions: at 1 µM
[7] = target: Fibroblast growth factor receptor 4 (Homo sapiens) (UniProt P22455); conditions: at 10 µM
[8] = target: Tyrosine-protein kinase Fer (Homo sapiens) (UniProt P16591); conditions: at 1 µM
[9] = target: Tyrosine-protein kinase Fer (Homo sapiens) (UniProt P16591); conditions: at 10 µM
[10] = target: Tyrosine-protein kinase Fes/Fps (Homo sapiens) (UniProt P07332); conditions: at 1 µM
[11] = target: Tyrosine-protein kinase Fes/Fps (Homo sapiens) (UniProt P07332); conditions: at 10 µM
[12] = target: Tyrosine-protein kinase Fgr (Homo sapiens) (UniProt P09769); conditions: at 1 µM
[13] = target: Tyrosine-protein kinase Fgr (Homo sapiens) (UniProt P09769); conditions: at 10 µM
[14] = target: Vascular endothelial growth factor receptor 3 (Homo sapiens) (UniProt P35916); conditions: at 1 µM
[15] = target: Fibroblast growth factor receptor 2 (Homo sapiens) (UniProt P21802); conditions: at 10 µM
[16] = target: Fibroblast growth factor receptor 3 (Homo sapiens) (UniProt P22607); conditions: at 1 µM
[17] = target: Vascular endothelial growth factor receptor 1 (Homo sapiens) (UniProt P17948); conditions: at 1 µM
[18] = target: Vascular endothelial growth factor receptor 1 (Homo sapiens) (UniProt P17948); conditions: at 10 µM
[19] = target: Receptor-type tyrosine-protein kinase FLT3 (Homo sapiens) (UniProt P36888); conditions: at 1 µM
[20] = target: Receptor-type tyrosine-protein kinase FLT3 (Homo sapiens) (UniProt P36888); conditions: at 10 µM

Fibroblast growth factor receptor 3 (Homo sapiens), sequence (P22607 23-806 limits assumed): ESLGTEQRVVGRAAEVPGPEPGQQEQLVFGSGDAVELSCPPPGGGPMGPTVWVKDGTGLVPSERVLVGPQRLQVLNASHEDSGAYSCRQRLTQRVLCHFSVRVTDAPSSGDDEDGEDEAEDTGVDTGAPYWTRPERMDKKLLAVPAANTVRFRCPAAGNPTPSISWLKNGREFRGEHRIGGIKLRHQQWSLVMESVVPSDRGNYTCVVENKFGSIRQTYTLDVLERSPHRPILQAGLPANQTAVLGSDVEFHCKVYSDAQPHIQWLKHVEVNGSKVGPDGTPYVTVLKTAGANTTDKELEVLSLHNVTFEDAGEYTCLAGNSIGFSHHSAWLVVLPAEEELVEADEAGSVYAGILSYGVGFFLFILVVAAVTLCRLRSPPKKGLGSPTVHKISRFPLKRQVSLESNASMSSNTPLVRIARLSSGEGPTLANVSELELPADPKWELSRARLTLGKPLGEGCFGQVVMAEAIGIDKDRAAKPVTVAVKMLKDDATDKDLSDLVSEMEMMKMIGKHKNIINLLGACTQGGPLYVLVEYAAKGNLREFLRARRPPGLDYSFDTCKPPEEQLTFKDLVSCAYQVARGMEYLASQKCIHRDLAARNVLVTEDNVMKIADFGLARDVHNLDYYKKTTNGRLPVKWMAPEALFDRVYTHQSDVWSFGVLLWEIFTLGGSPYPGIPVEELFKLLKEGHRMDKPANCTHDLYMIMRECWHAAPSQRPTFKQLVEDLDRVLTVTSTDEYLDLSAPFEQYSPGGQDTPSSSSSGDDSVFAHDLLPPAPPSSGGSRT
Tyrosine-protein kinase Fgr (Homo sapiens), sequence (P09769 2-529 limits assumed): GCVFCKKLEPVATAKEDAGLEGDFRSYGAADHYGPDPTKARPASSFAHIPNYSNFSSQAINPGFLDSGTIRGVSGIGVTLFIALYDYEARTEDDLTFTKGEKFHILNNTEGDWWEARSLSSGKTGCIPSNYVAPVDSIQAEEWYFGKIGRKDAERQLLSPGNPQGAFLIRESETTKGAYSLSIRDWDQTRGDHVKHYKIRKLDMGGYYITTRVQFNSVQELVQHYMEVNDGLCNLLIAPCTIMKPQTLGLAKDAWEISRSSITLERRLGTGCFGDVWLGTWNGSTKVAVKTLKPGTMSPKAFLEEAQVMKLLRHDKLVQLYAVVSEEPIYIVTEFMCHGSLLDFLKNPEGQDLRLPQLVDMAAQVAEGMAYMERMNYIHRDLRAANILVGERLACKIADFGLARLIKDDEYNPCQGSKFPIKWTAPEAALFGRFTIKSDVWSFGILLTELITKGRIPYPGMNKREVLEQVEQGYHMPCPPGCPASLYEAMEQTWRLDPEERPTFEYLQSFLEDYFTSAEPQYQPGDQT
Fibroblast growth factor receptor 1 (Homo sapiens), sequence (P11362 22-822 limits assumed): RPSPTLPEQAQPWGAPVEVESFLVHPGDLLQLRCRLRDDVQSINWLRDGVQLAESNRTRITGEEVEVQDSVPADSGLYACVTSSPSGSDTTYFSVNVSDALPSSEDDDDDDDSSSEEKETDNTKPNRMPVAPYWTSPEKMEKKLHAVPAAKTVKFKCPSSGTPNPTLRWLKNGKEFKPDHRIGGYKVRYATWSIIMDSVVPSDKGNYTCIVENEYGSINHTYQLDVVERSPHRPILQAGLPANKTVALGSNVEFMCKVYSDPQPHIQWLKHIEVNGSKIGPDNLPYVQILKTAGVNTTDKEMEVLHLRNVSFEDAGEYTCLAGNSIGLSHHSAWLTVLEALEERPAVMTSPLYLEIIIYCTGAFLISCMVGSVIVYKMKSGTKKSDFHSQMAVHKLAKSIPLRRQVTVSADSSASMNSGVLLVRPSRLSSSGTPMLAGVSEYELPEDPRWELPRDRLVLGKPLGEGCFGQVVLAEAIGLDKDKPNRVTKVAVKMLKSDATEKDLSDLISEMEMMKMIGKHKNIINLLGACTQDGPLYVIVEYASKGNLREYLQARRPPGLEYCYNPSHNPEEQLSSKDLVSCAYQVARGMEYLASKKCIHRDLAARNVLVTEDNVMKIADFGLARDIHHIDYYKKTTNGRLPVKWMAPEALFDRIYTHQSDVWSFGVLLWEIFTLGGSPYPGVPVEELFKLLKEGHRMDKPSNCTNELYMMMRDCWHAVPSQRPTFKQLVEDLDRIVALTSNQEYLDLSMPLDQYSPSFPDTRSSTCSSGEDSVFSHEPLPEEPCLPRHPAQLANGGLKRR
Tyrosine-protein kinase Fes/Fps (Homo sapiens), sequence (P07332 whole entry): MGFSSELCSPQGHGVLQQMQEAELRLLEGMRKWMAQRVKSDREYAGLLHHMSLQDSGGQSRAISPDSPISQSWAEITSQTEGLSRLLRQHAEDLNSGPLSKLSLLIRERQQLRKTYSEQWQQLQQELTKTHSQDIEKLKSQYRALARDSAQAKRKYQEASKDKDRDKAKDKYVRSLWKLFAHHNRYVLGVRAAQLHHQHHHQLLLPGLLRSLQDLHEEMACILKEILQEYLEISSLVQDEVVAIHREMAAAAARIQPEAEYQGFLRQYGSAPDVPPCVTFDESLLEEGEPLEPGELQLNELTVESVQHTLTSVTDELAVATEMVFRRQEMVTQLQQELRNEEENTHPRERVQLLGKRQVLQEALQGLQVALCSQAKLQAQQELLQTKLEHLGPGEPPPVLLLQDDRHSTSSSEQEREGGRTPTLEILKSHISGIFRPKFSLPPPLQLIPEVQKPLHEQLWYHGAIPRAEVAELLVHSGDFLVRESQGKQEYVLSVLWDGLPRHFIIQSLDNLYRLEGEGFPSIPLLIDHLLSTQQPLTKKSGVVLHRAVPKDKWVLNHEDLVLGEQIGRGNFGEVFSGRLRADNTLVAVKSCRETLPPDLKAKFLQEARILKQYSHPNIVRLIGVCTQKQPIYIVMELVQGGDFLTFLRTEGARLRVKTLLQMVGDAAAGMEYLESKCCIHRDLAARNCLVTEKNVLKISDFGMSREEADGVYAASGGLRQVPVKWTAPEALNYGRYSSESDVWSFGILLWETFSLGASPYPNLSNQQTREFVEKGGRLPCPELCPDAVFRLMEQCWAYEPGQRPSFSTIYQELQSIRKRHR
Fibroblast growth factor receptor 4 (Homo sapiens), sequence (P22455 22-802 limits assumed): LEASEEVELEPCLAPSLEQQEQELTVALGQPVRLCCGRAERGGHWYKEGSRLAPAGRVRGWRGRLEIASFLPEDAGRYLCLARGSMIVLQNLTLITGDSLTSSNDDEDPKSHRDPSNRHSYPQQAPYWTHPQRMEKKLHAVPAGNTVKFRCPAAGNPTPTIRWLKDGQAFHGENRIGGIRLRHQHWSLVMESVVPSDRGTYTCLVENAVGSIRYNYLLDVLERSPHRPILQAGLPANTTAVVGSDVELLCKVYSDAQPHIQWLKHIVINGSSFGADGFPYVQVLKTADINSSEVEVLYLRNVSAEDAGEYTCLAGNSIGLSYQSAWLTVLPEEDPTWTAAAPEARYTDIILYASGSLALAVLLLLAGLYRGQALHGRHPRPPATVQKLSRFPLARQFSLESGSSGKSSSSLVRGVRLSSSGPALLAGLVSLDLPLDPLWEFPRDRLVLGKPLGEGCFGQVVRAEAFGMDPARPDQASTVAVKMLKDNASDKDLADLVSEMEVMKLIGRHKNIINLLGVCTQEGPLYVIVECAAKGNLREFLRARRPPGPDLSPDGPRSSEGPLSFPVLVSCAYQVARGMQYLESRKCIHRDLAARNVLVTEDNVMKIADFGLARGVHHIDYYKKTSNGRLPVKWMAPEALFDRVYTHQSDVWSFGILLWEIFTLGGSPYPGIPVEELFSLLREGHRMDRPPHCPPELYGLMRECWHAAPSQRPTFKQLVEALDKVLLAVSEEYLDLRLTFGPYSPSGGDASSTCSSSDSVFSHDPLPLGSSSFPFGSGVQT
Receptor-type tyrosine-protein kinase FLT3 (Homo sapiens), sequence (P36888 whole entry): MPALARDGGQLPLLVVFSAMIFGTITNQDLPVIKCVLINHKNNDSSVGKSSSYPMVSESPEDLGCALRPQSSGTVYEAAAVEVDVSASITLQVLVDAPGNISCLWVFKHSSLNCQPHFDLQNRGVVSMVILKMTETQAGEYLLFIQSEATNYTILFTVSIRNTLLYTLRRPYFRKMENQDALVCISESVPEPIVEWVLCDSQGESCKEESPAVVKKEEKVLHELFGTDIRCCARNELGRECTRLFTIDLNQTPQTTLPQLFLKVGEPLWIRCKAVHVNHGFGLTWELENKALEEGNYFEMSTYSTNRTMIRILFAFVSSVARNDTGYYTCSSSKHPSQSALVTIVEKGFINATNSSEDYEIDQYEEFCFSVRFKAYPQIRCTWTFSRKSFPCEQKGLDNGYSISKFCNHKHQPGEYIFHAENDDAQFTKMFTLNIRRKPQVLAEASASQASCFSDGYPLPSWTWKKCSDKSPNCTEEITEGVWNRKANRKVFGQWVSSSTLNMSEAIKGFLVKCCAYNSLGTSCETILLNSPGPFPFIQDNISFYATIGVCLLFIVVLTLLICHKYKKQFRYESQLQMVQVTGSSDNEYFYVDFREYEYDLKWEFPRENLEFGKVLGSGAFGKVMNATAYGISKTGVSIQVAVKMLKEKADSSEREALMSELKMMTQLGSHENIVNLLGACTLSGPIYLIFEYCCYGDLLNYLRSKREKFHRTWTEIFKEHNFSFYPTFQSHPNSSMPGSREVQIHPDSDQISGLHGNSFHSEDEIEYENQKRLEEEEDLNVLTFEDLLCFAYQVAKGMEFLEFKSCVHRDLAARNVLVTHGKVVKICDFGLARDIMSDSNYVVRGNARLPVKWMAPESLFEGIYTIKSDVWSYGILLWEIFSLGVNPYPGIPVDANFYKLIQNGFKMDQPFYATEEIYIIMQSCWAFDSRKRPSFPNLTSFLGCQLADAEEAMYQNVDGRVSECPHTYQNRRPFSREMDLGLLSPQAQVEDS

| Structure (SMILES) | residual activity [1] | residual activity [2] | residual activity [3] | residual activity [4] | residual activity [5] | residual activity [6] | residual activity [7] | residual activity [8] | residual activity [9] | residual activity [10] | residual activity [11] | residual activity [12] | residual activity [13] | residual activity [14] | residual activity [15] | residual activity [16] | residual activity [17] | residual activity [18] | residual activity [19] | residual activity [20] |
| --- | --- | --- | --- | --- | --- | --- | --- | --- | --- | --- | --- | --- | --- | --- | --- | --- | --- | --- | --- | --- |
| CCc1nc(-c2ccc(OC)cc2)[nH]c1-c1ccncc1 | 81% | 104% | 80% | 121% | 124% | 102% | 109% | 104% | 101% | 109% | 105% | 111% | 102% | 100% |  |  |  |  |  |  |
| CC(C)(C)c1cc(C=C(C#N)C#N)cc(Br)c1O | 104% | 108% |  | 99% | 99% | 118% | 102% | 120% | 107% | 125% | 98% | 113% | 96% | 96% | 105% | 126% | 102% | 82% |  |  |
| COc1ccc2c(c[n+](C)c3c4cc5c(cc4ccc23)OCO5)c1OC | 93% | 85% | 44% |  | 57% |  | 100% |  | 80% | 121% | 76% |  | 77% | 85% |  |  | 96% | 47% | 92% | 75% |
| CC(C)[C@H](CO)Nc1nc(Nc2cccc(Cl)c2)c2ncn(C(C)C)c2n1 | 13% | 98% | 15% |  | 56% | 118% |  | 90% | 26% | 79% | 19% | 23% | 0% | 42% |  |  | 88% | 43% | 17% | 2% |
| CCn1cnc2c(Nc3cccc(Cl)c3)nc(N[C@@H]3CCCC[C@@H]3N)nc21 | 12% | 76% | 11% |  | 53% | 118% | 79% | 85% | 39% | 55% | 9% | 18% | 3% | 50% | 34% | 113% | 63% | 15% | 18% | 1% |
| O=C1NC(=O)c2c1c1c3ccccc3n3c1c1c2c2ccccc2n1C1CCC3O1 |  | 72% | 41% | 83% | 92% |  |  | 33% | 20% | 90% | 99% |  |  | 0% | 78% | 82% | 7% | 4% | 24% | 3% |
| COc1ccc2c(c1)/C(=C/c1cnc[nH]1)C(=O)N2 | 25% | 65% | 3% | 53% | 14% |  |  |  |  |  |  | 69% | 16% |  | 12% | 61% |  |  | 10% | 0% |
| N/C(=N\[N+](=O)[O-])N/N=C\c1ccc(-c2cccc([N+](=O)[O-])c2)o1 |  |  |  |  | 92% |  |  |  |  |  |  |  |  | 58% | 92% | 95% | 86% | 72% | 73% | 48% |
| COC(=O)[C@@]1(O)C[C@H]2O[C@]1(C)n1c3ccccc3c3c4c(c5c6ccccc6n2c5c31)C(=O)NC4 | 5% | 10% | 11% | 20% | 2% | 88% | 36% | 2% | 0% | 7% | 1% | 3% | -1% | 0% | 2% | 17% | 0% | 0% | 0% | 1% |
| COc1cc2ncnc(Nc3ccc(OCc4ccccc4)cc3)c2cc1OC | 81% | 88% | 69% | 100% | 100% | 122% | 99% | 111% | 98% | 131% | 97% | 67% | 42% | 6% | 109% | 97% | 57% | 27% | 40% | 24% |
| O=C1Nc2ccc3ncsc3c2/C1=C/c1c[nH]cn1 | 13% | 9% | 1% | 18% | 9% | 112% | 84% |  | 40% | 62% | 15% | 47% | 15% | 0% | 3% | 19% | 1% | 0% | 1% | 0% |
| c1cc(-c2cnn3cc(-c4ccc(OCCN5CCCCC5)cc4)cnc23)ccn1 |  | 47% | 5% |  |  |  | 72% |  |  | 87% | 31% | 28% | 2% | 1% |  |  | 0% | 0% | 0% | -1% |
| C[S+]([O-])c1ccc(-c2nc(-c3ccc(F)cc3)c(-c3ccncc3)[nH]2)cc1 (stereo not drawn) | 115% | 142% | 90% | 99% | 99% | 110% | 97% | 107% | 109% | 112% | 105% | 87% | 51% | 93% | 81% | 115% | 101% | 39% |  | 82% |
| O=c1[nH]c2ccccc2n1C1CCN(Cc2ccc(-c3nc4cc5[nH]cnc5cc4nc3-c3ccccc3)cc2)CC1 | 87% | 112% | 38% | 111% | 99% | 111% | 88% | 112% | 99% | 120% | 97% | 107% | 83% | 100% | 78% | 115% | 103% | 86% | 95% | 38% |
| COc1cc(OC)c(/C=C2\C(=O)Nc3ccccc32)c(OC)c1 | 81% | 107% | 88% | 102% |  |  |  | 97% | 94% | 102% | 92% | 86% | 76% | 76% | 90% |  | 92% | 94% | 83% | 72% |
| O=C1c2ccccc2-c2nc3nnnn3nc21 |  | 113% | 81% | 118% | 132% | 118% | 106% | 112% | 103% |  |  | 104% | 78% |  | 135% | 125% |  |  | 103% | 78% |
| CN[C@@H]1C[C@H]2O[C@@](C)([C@@H]1OC)n1c3ccccc3c3c4c(c5c6ccccc6n2c5c31)C(=O)NC4 |  |  |  |  |  |  |  |  |  |  |  |  |  |  |  |  | 0% | -1% | -1% | -1% |
| O=[N+]([O-])/C=C/c1ccc2c(c1)OCO2 | 72% | 115% | 94% | 108% | 107% | 135% | 104% | 114% | 98% | 113% | 77% | 90% | 92% | 88% | 97% | 104% | 97% | 91% | 95% | 69% |
